Compounds with a hit are over-represented: about 2.4% of the library has one in this group of screens.
POLI inh: DNA polymerase iota (human) inhibition | Q9UNA4 | Pol iota fluorescent replication assay, 10 min | Potency, µM (highest dose often 115 µM), most hits filed as inhibitors | actives 1% (n = 390,000) | AID 588590
Target sequence (Q9UNA4 whole entry, looked up): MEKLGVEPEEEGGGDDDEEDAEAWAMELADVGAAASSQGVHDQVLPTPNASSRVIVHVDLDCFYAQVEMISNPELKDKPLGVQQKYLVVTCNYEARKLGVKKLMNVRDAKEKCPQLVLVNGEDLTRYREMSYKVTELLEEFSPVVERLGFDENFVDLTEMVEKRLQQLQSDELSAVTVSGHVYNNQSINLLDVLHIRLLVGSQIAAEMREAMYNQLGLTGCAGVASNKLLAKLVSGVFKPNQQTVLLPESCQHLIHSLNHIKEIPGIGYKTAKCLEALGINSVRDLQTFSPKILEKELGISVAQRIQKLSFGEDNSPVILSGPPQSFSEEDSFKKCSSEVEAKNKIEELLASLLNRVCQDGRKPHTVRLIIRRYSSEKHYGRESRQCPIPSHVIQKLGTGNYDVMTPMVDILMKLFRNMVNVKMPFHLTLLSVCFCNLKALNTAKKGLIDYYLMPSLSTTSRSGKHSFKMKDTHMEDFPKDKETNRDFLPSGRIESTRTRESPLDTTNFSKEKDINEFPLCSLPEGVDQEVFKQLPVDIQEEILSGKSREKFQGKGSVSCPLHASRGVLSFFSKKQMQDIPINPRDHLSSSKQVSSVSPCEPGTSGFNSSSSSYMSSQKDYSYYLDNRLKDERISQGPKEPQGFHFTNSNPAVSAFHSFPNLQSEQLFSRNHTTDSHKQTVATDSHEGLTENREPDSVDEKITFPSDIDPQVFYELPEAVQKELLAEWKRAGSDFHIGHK
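Fluorescent replication assay read twice, at 0 min and 10 min after adding 50 nM (final) substrate. Enzyme (10 nM) and compounds were first incubated 15 min at room temperature; enzyme-free buffer wells were negative controls.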
FEN1 inh: inhibitors of human flap endonuclease 1; Potency, µM (top dose mostly 114 µM), usual class: inhibitors; actives 0.35% (n = 390,000); Recombinant FEN1 flap cleavage, fluorescence, 15 min; P39748; note: nearly all actives have a fitted effect of over 65% in size
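Nuclease activity of 10 nM FEN1 was measured after 15 min of room-temperature exposure to titrated compounds, by adding 50 nM flap substrate and reading plates at 0 and 15 min.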
POLK inh: DNA polymerase kappa (human) inhibition; Q9UBT6; actives 0.53% (n = 400,000); AID 588579; purified Pol kappa, fluorescent DNA synthesis assay, 10 min; Potency, µM (top dose mostly 107 µM), hits mostly inhibitors
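First, compounds were pin-transferred onto 10 nM Pol kappa. After 15 min at room temperature, substrate was added to 50 nM final. Fluorescence was then measured kinetically at 0 and 10 min.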
Pol eta inh: blocks human DNA polymerase eta activity | Q9Y253 | recombinant Pol eta, fluorescent DNA replication assay | Potency, µM (series often up to 114 µM), most hits filed as inhibitors | actives 1.2% (n = 390,000)
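Pol eta (10 nM) was preincubated with compounds for 15 min at room temperature, after which fluorescent replication substrate (50 nM final) was added to start the reaction. Fluorescence was read kinetically at 0 and 10 min.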
Pol beta inh: DNA polymerase beta (human) inhibition; P06746; Pol beta primer extension/strand displacement, fluorescence kinetic; Potency, µM (top dose mostly 114 µM), hits mostly inhibitors; actives 1.3% (n = 340,000); AID 485314
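Human Pol beta at 10 nM; strand-displacement substrate 50 nM final. Compound exposure 15 min at room temperature before start, reaction 10 min at room temperature.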
PGK inhibitor: T. brucei PGK inhibition | PGK/GAPDH coupled, Kinase-Glo luminescence, 60 min | Potency, µM (doses to about 57.5 µM), most hits filed as inhibitors | actives 0.043% (n = 380,000) | AID 602233; note: nearly all actives have a fitted effect of over 60% in size
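Recombinant glycosomal PGK reaction used 1,3-bisphosphoglycerate generated in-well by GAPDH (100nM final) in 100mM TEA pH 7.6, 5mM MgCl2, 0.01% Tween-20. After 60 minutes at room temperature, ATP was read by Kinase-Glo Plus luminescence end-point.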
Of the large screens only hits and unclear results are named; the others gave an inactive call. Calls come from the whole dose curve; as a rule, active = well fitted curve in the direction sought with a large enough effect; inconclusive = small, poorly fitted or top-dose-only effect, or another doubt; inactive = no such curve, though single readings can be large; an effect the other way counts as inactive or inconclusive.

COc1ccc(O)c(/C=N/NC(=O)c2cccc(N3CCCC3=O)c2)c1	POLI inh inconclusive
O=C1C(Nc2ccccc2)=C(N2CCCCC2)C(=O)c2ccccc21	POLI inh inconclusive, Pol beta inh inconclusive
CO/S(=N\S(=O)(=O)c1ccc(Cl)cc1)c1ccc([N+](=O)[O-])cc1 (configuration not stated)	none (no result: POLI inh, FEN1 inh, Pol eta inh, Pol beta inh, PGK inhibitor)
Cc1nc(NC(=O)COC(=O)/C=C/c2ccco2)c(Cl)cc1Cl	POLI inh 32µM, POLK inh 71µM, Pol eta inh 28µM (no result: Pol beta inh)
Cc1ccc2c(c1)c1c(c(=O)n(-c3ccccc3C)c(=O)n1CC(=O)c1ccc(Cl)cc1)n2C	Pol beta inh inconclusive
CN(C)c1ccc(/C=C/c2ccnc3c(N)cccc23)cc1	none (no result: Pol eta inh, Pol beta inh, PGK inhibitor)
O=C(O)c1ccc(C2Nc3ccccc3-c3nnc(SCc4ccc(Cl)cc4)nc3O2)cc1 (configuration not stated)	POLI inh inconclusive, POLK inh inconclusive, Pol beta inh 25.1µM
C#Cc1ccc([C@@H]2C=C(C(=O)OCC=C)O[C@H](OCCCCO)C2)cc1	POLI inh inconclusive, FEN1 inh inconclusive, POLK inh inconclusive, Pol eta inh inconclusive, Pol beta inh 18µM
C/C(CC(=O)Nc1ccc(Cl)c(C(F)(F)F)c1)=N\NC(=O)c1cc2ccccc2cc1O	POLI inh 89µM, POLK inh inconclusive
COc1ccc(/C=C2\SC(=S)N(C(Cc3ccccc3)C(=O)O)C2=O)cc1 (configuration not stated)	none
Nc1cc(C(=O)O)c(Oc2ccc(Cl)cc2Cl)cc1C(=O)O	Pol eta inh inconclusive, Pol beta inh 22µM
O=C(Cn1cc(S(=O)(=O)N2CCCC2)c(S(=O)(=O)N2CCCC2)c1)Nc1ccc(F)cc1	none
COc1ccc(CNC(=O)c2oc3c(c2C)-c2nn(Cc4ccc(Cl)cc4)cc2CC3)cc1	none
CCOc1ccccc1CNC(=O)c1cnc2sc(N(CC)CC)nn2c1=O	none
CC(=O)C1=C(c2ccc(Br)cc2)C(=O)c2ccccc2C1=O	POLI inh 3.5µM, POLK inh inconclusive
CCOc1ccc(-c2cc3c(=O)n(CC(=O)Nc4cc(F)ccc4C)ccn3n2)cc1	none
O=C1NC(c2ccccc2Cl)=N/C1=C/c1ccco1	POLI inh 28.2µM, POLK inh inconclusive, Pol beta inh inconclusive
Cn1c(=O)n(CCc2ccccc2)c(=O)c2c1nc1n2CCN1c1ccc(Cl)cc1	none
Cc1c(Cl)cccc1NC(=S)N1CCN(C(=O)c2ccco2)CC1	Pol beta inh 79µM
COc1ccc(/C=C2\SC(=S)N(CCC(=O)N3CCCCC3CCO)C2=O)cc1 (configuration not stated)	POLI inh 28µM, POLK inh inconclusive, Pol eta inh inconclusive, Pol beta inh inconclusive
CCN(CC)CCCN1C=C2C(=O)C(C)(OC(=O)CCC(=O)OC)C(=O)C(Br)=C2C=C1c1ccc(OC)cc1 (configuration not stated)	POLI inh inconclusive, FEN1 inh inconclusive, POLK inh inconclusive, Pol eta inh 40µM (no result: Pol beta inh)
CC(CCc1ccco1)NC(=O)c1cccc2c1C(=O)N(C1CCCCC1)C2 (configuration not stated)	Pol beta inh inconclusive
COc1cc(Cl)c(C)cc1NC(=O)c1cc2c(s1)-c1c(C)cccc1OC2	none
C=CCc1cccc(/C=C/c2cc(=O)c3ccccc3[nH]2)c1O	POLI inh inconclusive, Pol eta inh inconclusive, Pol beta inh 40µM
Cc1ccc(NC(=O)CSc2nc3ccccc3n2CC(=O)N2CCC(C)CC2)cc1C	none
CC(=O)C1=C(O)C(=O)N(CCc2c[nH]c3ccccc23)C1c1ccco1 (configuration not stated)	POLI inh inconclusive, Pol beta inh 31.6µM
CCOC(=O)c1cc2c(=O)n3ccccc3nc2n(Cc2ccco2)c1=NC(=O)c1cccnc1	POLI inh inconclusive, Pol eta inh inconclusive, Pol beta inh 17.8µM
Nc1c(Br)cc(Br)c2cccnc12	POLI inh 8.91µM, FEN1 inh inconclusive (no result: Pol eta inh, Pol beta inh, PGK inhibitor)
CCOc1ccccc1-n1nnnc1SCC(=O)NC(=O)NCc1ccco1	POLI inh inconclusive, POLK inh inconclusive, Pol eta inh inconclusive, Pol beta inh 22µM
COc1ccc(NC(=O)c2ccccc2NS(=O)(=O)c2ccc(C)cc2)c([N+](=O)[O-])c1	none
Oc1c(Br)cc(/C=N/n2c(-c3ccccc3)n[nH]c2=S)c(O)c1Br	POLI inh inconclusive, FEN1 inh inconclusive, POLK inh 40µM, Pol eta inh 10µM
O=C(NCc1ccco1)c1ccc(Cn2c(=S)[nH]c3ccccc3c2=O)cc1	Pol eta inh inconclusive, Pol beta inh 20µM
Cc1cccc(-n2c(O)c(C=Nc3ccccc3O)c3ccccc3c2=O)n1	POLI inh inconclusive, FEN1 inh inconclusive, POLK inh inconclusive, Pol eta inh 45µM
CN1/C(=C/c2cccc[n+]2CCO)Sc2ccccc21	Pol beta inh inconclusive
CCN(CC)S(=O)(=O)c1ccc2c(c1)N(CC(=O)NCCCN1CCN(c3cc(C)ccc3C)CC1)C(=O)CO2	none
COc1ccc(NC(=O)NC(C)(C(F)(F)F)C(F)(F)F)cc1	POLI inh inconclusive, Pol eta inh inconclusive
COc1cccc(N2CC(NC(=O)CCCc3ccccc3)CC2=O)c1 (configuration not stated)	none
O=C(CSc1nnc(-c2ccco2)c(-c2ccco2)n1)c1ccccc1	POLI inh 18µM, FEN1 inh inconclusive, POLK inh 79µM, Pol eta inh 35µM
CCC1CC=CC2C1C(=O)N(Cc1ccccc1)C2c1cccc([N+](=O)[O-])c1 (configuration not stated)	none (no result: Pol eta inh, Pol beta inh, PGK inhibitor)
COc1cc(C(=O)NC2CCN(C)CC2)ccc1Nc1ncc2c(n1)N(C1CCCC1)CCC(=O)N2C(C)C	POLI inh inconclusive (no result: Pol beta inh)
CN(C)c1ccc(-c2cc(N(C)Cc3ccco3)ncn2)cc1	none (no result: POLI inh, FEN1 inh, Pol eta inh, Pol beta inh, PGK inhibitor)
O=C(NNC(=O)C1C2CCCCC21)c1coc(=O)c(Br)c1 (configuration not stated)	POLI inh 45µM, POLK inh inconclusive, Pol eta inh 50µM, Pol beta inh inconclusive
O=C(Nc1ccc2oc(-c3ccccc3F)nc2c1)c1ccccc1Cl	none
Oc1ccc(/C=C/c2ccc(/C=C/c3ccc(O)cc3)c(Br)c2)cc1	none (no result: POLI inh, FEN1 inh, Pol eta inh, Pol beta inh, PGK inhibitor)
COC(=O)c1ccc(NC(=O)c2cccc(NC(=O)c3ccco3)c2)cc1	none
CCOc1ccc(NC(=O)CSc2nnc3c(n2)[nH]c2ccc(S(=O)(=O)N(C)C)cc23)cc1	none (no result: Pol eta inh, Pol beta inh, PGK inhibitor)
NS(=O)(=O)Nc1c(Br)cc(Br)c2cccnc12	POLI inh 25.1µM, FEN1 inh inconclusive (no result: Pol eta inh, Pol beta inh, PGK inhibitor)
